# According to ChEMBL document CHEMBL1961873, “Compounds: GSK PKIS; Assays: Nanosyn kinase panel” (2012):
# Experiments:
# [1] = biological target: Casein kinase I isoform gamma-2 (Homo sapiens) (UniProt P78368); conditions: at 1 µM
# [2] = biological target: Casein kinase I isoform gamma-3 (Homo sapiens) (UniProt Q9Y6M4); conditions: at 0.1 µM
# [3] = biological target: Casein kinase I isoform gamma-3 (Homo sapiens) (UniProt Q9Y6M4); conditions: at 1 µM
# [4] = biological target: Cyclin-dependent kinase 1 (Homo sapiens) (UniProt P06493); conditions: at 0.1 µM
# Cyclin-dependent kinase 1 (Homo sapiens), sequence (P06493 whole entry, looked up): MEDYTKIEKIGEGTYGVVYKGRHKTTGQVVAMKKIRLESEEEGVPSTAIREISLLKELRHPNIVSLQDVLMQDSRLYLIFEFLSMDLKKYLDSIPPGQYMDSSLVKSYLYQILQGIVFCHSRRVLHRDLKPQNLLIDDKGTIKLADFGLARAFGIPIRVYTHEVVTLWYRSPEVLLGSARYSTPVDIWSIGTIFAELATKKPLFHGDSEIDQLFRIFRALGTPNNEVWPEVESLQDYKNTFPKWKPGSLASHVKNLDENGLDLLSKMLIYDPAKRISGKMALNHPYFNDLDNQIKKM
# [5] = biological target: Cyclin-dependent kinase 1 (Homo sapiens) (UniProt P06493); conditions: at 1 µM
# [6] = biological target: Cyclin-dependent kinase 2 (Homo sapiens) (UniProt P24941); conditions: at 0.1 µM
# [7] = biological target: Cyclin-dependent kinase 2 (Homo sapiens) (UniProt P24941); conditions: at 1 µM
# [8] = biological target: Cyclin-dependent kinase 2 (Homo sapiens) (UniProt P24941); conditions: at 0.1 µM; remark: listed apart in the source
# [9] = biological target: Cyclin-dependent kinase 2 (Homo sapiens) (UniProt P24941); conditions: at 1 µM; remark: listed apart in the source
# [10] = biological target: T1, CDK3/Cyclin E (Homo sapiens) (UniProt P24864+Q00526); conditions: at 0.1 µM
# T1 sequence (P24864 whole entry, looked up): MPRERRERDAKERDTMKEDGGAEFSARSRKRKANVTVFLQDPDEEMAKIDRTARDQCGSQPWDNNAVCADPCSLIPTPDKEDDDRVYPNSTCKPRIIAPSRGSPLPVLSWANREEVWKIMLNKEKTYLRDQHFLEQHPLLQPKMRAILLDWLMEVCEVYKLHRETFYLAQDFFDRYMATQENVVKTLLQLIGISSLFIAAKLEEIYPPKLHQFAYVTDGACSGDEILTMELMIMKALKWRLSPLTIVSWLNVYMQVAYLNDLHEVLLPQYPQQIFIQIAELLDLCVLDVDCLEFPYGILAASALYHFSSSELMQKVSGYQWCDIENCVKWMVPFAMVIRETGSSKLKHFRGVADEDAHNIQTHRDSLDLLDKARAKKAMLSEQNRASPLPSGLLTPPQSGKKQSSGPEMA
# T1 sequence (Q00526 whole entry, looked up): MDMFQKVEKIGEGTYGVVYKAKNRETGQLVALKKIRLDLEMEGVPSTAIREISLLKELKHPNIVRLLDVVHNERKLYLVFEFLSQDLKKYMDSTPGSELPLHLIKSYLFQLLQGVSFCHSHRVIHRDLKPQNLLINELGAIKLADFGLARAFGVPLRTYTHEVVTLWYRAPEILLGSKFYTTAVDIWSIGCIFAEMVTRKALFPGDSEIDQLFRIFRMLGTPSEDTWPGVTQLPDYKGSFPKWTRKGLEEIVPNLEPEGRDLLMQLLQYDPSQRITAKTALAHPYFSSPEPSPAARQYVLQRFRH
# [11] = biological target: T1, CDK3/Cyclin E (Homo sapiens); conditions: at 1 µM
# [12] = biological target: Cyclin-dependent kinase 4 (Homo sapiens) (UniProt P11802); conditions: at 0.1 µM
# Cyclin-dependent kinase 4 (Homo sapiens), sequence (P11802 whole entry): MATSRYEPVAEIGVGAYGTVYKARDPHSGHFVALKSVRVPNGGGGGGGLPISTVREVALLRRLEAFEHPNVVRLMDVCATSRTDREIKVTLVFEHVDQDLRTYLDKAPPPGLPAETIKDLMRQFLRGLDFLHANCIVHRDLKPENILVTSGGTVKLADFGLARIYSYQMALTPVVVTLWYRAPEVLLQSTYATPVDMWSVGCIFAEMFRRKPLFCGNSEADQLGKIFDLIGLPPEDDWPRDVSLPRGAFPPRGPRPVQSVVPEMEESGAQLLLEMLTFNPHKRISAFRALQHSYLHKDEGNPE
# [13] = biological target: Cyclin-dependent kinase 4 (Homo sapiens) (UniProt P11802); conditions: at 1 µM
# [14] = biological target: Cyclin-dependent kinase 5 (Homo sapiens) (UniProt Q00535); conditions: at 0.1 µM
# Cyclin-dependent kinase 5 (Homo sapiens), sequence (Q00535 whole entry, looked up): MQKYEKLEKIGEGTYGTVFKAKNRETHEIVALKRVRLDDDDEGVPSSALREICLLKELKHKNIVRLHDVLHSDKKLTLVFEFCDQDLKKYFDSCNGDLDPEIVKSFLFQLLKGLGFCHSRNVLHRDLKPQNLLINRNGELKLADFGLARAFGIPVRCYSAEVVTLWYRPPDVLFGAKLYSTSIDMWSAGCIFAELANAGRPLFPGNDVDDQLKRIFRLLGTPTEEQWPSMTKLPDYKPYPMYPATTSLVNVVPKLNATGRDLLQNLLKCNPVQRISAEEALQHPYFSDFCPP
# [15] = biological target: Cyclin-dependent kinase 5 (Homo sapiens) (UniProt Q00535); conditions: at 1 µM
# [16] = biological target: Cyclin-dependent kinase 6 (Homo sapiens) (UniProt Q00534); conditions: at 0.1 µM
# Cyclin-dependent kinase 6 (Homo sapiens), sequence (Q00534 whole entry): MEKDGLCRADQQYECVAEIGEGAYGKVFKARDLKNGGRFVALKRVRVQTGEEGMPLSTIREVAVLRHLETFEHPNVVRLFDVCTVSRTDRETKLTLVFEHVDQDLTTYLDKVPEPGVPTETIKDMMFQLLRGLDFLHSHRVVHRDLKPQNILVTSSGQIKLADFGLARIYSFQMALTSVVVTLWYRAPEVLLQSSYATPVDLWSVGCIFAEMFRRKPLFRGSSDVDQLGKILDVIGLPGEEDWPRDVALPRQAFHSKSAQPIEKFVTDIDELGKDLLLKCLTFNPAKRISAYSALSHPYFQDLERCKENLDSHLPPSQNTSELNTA
# [17] = biological target: Cyclin-dependent kinase 6 (Homo sapiens) (UniProt Q00534); conditions: at 1 µM
# [18] = biological target: Dual specificity protein kinase CLK2 (Homo sapiens) (UniProt P49760); conditions: at 0.1 µM
# Dual specificity protein kinase CLK2 (Homo sapiens), sequence (P49760 whole entry, looked up): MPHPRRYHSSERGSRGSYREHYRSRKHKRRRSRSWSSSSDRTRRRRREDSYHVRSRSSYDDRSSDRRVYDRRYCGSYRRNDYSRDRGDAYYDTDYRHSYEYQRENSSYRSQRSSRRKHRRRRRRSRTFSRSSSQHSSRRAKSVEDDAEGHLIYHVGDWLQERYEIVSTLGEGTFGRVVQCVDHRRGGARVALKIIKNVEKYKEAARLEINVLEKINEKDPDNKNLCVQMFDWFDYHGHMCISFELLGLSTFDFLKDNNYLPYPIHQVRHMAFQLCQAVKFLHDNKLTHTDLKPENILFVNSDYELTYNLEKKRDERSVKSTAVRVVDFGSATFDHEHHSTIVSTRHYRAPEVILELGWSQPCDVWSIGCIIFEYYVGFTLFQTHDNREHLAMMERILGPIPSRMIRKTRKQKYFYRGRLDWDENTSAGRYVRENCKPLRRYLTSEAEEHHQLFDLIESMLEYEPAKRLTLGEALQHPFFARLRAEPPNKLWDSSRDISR
# [19] = biological target: Dual specificity protein kinase CLK2 (Homo sapiens) (UniProt P49760); conditions: at 1 µM
# [20] = biological target: Dual specificity protein kinase CLK3 (Homo sapiens) (UniProt P49761); conditions: at 0.1 µM
# Dual specificity protein kinase CLK3 (Homo sapiens), sequence (P49761 whole entry, looked up): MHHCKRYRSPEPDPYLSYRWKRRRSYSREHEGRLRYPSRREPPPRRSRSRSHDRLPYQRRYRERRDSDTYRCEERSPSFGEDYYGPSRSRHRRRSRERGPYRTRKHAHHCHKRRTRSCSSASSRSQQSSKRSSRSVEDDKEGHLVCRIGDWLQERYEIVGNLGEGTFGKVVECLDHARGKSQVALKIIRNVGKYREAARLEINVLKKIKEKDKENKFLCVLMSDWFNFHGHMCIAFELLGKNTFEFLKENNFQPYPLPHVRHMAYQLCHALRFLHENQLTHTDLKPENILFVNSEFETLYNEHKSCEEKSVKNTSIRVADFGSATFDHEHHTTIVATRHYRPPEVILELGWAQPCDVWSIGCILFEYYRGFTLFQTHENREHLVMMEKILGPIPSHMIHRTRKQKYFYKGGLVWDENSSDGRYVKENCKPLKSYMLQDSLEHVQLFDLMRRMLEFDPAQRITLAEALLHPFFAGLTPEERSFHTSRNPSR
# Casein kinase I isoform gamma-2 (Homo sapiens), sequence (P78368 whole entry, looked up, canonical isoform): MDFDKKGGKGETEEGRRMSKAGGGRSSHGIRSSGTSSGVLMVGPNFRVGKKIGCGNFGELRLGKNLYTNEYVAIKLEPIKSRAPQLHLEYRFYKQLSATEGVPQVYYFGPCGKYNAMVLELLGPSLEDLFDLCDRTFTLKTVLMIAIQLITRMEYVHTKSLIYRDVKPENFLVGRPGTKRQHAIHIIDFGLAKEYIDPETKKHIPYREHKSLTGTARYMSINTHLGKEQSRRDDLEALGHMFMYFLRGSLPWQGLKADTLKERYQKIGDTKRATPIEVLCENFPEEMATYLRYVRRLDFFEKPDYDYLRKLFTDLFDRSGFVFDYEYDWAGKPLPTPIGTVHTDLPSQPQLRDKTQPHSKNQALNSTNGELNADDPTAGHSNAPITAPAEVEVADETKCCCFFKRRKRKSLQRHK
# Casein kinase I isoform gamma-3 (Homo sapiens), sequence (Q9Y6M4 whole entry, looked up, canonical isoform): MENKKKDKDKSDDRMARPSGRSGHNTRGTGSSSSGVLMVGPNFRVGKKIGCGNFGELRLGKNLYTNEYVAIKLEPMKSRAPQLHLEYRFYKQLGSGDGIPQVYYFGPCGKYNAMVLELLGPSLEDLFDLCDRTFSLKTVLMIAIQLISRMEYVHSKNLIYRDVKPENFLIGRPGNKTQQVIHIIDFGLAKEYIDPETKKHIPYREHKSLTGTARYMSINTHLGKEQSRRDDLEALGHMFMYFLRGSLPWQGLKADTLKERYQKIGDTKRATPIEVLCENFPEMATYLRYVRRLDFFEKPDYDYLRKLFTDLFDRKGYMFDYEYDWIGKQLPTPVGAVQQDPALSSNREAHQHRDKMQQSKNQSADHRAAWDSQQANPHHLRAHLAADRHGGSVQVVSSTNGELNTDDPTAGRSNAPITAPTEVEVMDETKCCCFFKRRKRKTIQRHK
SMILES,inhibition [1] [%],inhibition [2] [%],inhibition [3] [%],inhibition [4] [%],inhibition [5] [%],inhibition [6] [%],inhibition [7] [%],inhibition [8] [%],inhibition [9] [%],inhibition [10] [%],inhibition [11] [%],inhibition [12] [%],inhibition [13] [%],inhibition [14] [%],inhibition [15] [%],inhibition [16] [%],inhibition [17] [%],inhibition [18] [%],inhibition [19] [%],inhibition [20] [%]
CCN1CCC(CC(=O)Nc2n[nH]c3nnc(-c4cccc(F)c4F)cc23)CC1,-0.19,-0.19,1.47,1.67,8.73,2.71,13.8,1.12,7.61,0.16,2.37,5.41,32.5,1.05,7.07,-1.17,17.4,5.35,29.9,-0.51
Nc1nc(-c2cccc(Cl)c2)c(-c2ccc3ncccc3n2)s1,13.7,6.72,24.7,0.61,2.18,1.23,0.95,3.69,4.47,2.24,-3.18,1.67,1.92,0.34,0.13,-7.38,-2.65,2.6,9.25,2.15
COc1cc2c(cc1Nc1nc(Nc3ccsc3C(N)=O)c3cc[nH]c3n1)N(C(=O)CN(C)C)CCC2(C)C,20.6,4.29,24.3,2.56,6.04,3.04,-0.79,8.82,10.2,8.96,-1.09,5.42,8.61,6.36,7.33,1.59,9.92,29,79.5,2
CC(=O)Nc1cccc(C#Cc2cncnc2Nc2ccc(OCc3cccc(F)c3)c(Cl)c2)c1,2.49,2.41,1.12,-0.4,0.31,0.72,1.81,2,0.87,1.66,0.86,1.84,1.74,0.82,0.21,-0.8,-0.16,2.3,1.56,-0.12
CC(C)COC(=O)c1ccc2c(c1)/C(=C/Nc1ccc(S(N)(=O)=O)cc1)C(=O)N2,14.2,-3.31,20.6,36.9,75.5,82,86.6,66.2,82.7,43.8,90.8,24.7,66.7,49.8,79.6,21.5,68.6,19.2,72.2,-0.32
NC(=O)c1sc(-n2cnc3ccc(C(F)(F)F)cc32)cc1OCc1ccccc1Br,4.58,1.35,2.37,-0.53,1.01,1.25,1.52,1.94,3.25,1.2,-2.34,1.68,2.94,-0.39,-0.71,-0.29,1.76,3.14,27.6,2.31
CNC(=O)c1cccc(C#Cc2cncnc2Nc2ccc(OCc3cccc(F)c3)c(Cl)c2)c1,1.26,2.38,0.88,0.46,2.85,-0.2,6.57,4.58,4.27,2.79,3.72,2.35,3.08,1.3,2.33,4.83,1.6,0.38,2.72,-0.87
Fc1cccc(COc2ccc(Nc3ncnc4sc(-c5ccco5)cc34)cc2Cl)c1,4.82,3.95,3.97,-1.09,1.41,2.79,2.68,3.66,6.69,-0.59,-1.8,3.4,5.13,-0.01,2.77,0.43,-0.36,1.15,-0.23,0.59
COc1cc(N2CCN(C(C)C)CC2)ccc1Nc1nc(Nc2ccc(F)cc2C(N)=O)c2cc[nH]c2n1,40.8,14.7,59,1.39,1.85,2.71,0.03,0.79,0.42,-2.54,0.34,1.59,5.82,0.74,0.58,-2.83,2.77,37.3,88.4,1.64
CS(=O)(=O)CCNCc1coc(-c2ccc3ncnc(Nc4ccc(OCc5ccccc5)cc4)c3c2)c1,1.86,1.74,1.31,2.51,1.71,2.91,2.02,1.53,3.24,-3.62,-1.98,1.27,3.49,0.65,2.1,0.39,3.6,3.24,1.86,-0.2
NS(=O)(=O)c1ccc(N/N=C2\C(=O)Nc3ccc4ncccc4c32)cc1,7.05,1.94,12.7,61.3,80.5,93.4,86.6,83.1,84.3,79.7,99.2,48,76.2,79,83.4,53.5,81.4,19.3,72.3,2.36
CCn1c(-c2nonc2N)nc2cnc(Oc3cccc(NC(=O)c4ccc(N(C)C)cc4)c3)cc21,1.09,0.95,0.52,0.43,0.67,1.74,8.52,1.65,2.7,-1.33,-1.3,1.81,1.34,0.66,1.93,-1.64,1.62,-0.04,1.15,0.38
Cc1cccc2c1NC(=O)/C2=N\Nc1ccc(S(N)(=O)=O)cc1,2.46,0.83,1.98,0.2,2.23,1.45,3.8,2.45,3.99,2.34,2.03,3.28,5.14,0.68,2.95,5.03,10.7,1.48,2.98,1.44
[O-][S+]1CCN(Cc2ccc(-c3ccc4ncnc(Nc5ccc(OCc6cccc(F)c6)c(Cl)c5)c4c3)o2)CC1,5.36,4.15,2.36,2.01,-1.04,3.62,4.32,5.35,6.57,0.55,-2.03,3.89,6.99,4,3.88,0.87,3.99,1.02,-0.02,1.18
CCn1c(-c2nonc2N)nc2ccccc21,2.97,0.54,4.86,-0.3,0.59,1.31,2.17,1.38,4.31,1.63,1.41,1.45,3.08,0.59,1.17,1.48,1.55,2.35,4.78,1.2
COc1ccc2c(-c3ccnc(Nc4cccc(OC(F)(F)F)c4)n3)cnn2n1,7.44,4.96,6.47,5.27,41.2,11.1,60.1,14.8,57,3.19,20.3,3.8,18,5.51,36.3,9.65,14.6,95.4,98.3,13.2
CNC(=O)c1cc(-c2ccc(F)cc2)cc(-c2ccc(S(=O)(=O)N3CCCC3)cc2)c1N,2.38,3.27,0.61,-0.56,1.19,1,1.91,2.41,3.39,-1.31,-2.51,1.65,2.17,0.12,1.55,-2.1,-3.59,1.77,2.42,0.69
CCn1c(-c2nonc2N)nc2c(C#CC(C)(C)O)nc(OC[C@H](N)c3ccccc3)cc21,5.45,1.72,4.23,2.55,0.95,3.52,4.36,0.77,2.97,-2.75,-0.33,2.31,2.26,1.23,3.05,-3.58,-0.97,1.87,12.1,1.29
CC(=O)NCc1cccc(C#Cc2cncnc2Nc2ccc(OCc3cccc(F)c3)c(Cl)c2)c1,0.99,-1.04,-0.37,0.28,2.88,1.01,-3.16,1.24,3.29,1.84,-1.44,1.51,5.22,1.7,5.29,-2.35,5.05,1,-0.78,0.32
CCn1c(-c2nonc2N)nc2c(C#CC(C)(C)O)ncc(OC3CCNCC3)c21,3.98,2.65,3.15,2.33,2.34,3.56,1.76,1.95,3.09,-1.98,-2.14,2.68,3.11,0.91,2.08,-2.96,-1.44,2.21,18,0.62
COc1cc2ncn(-c3cc(OCc4ccccc4C(F)(F)F)c(C(=O)N(C)C)s3)c2cc1OC,0.02,-1.27,0.6,0.2,1.91,1.29,-0.21,-0.22,0.54,1.54,-0.96,1.04,1.39,0.01,-0.22,-1.98,-0.75,-0.32,2.04,0.46
CCCN(CCS(C)(=O)=O)Cc1ccc(-c2ccc3ncnc(Nc4ccc(OCc5cccc(F)c5)c(Cl)c4)c3c2)o1,3.18,-1.08,1.11,2.23,8.04,0.78,-1.6,1.97,7,0.67,-1.26,1.25,5.06,2.08,6.83,1.99,7,1.46,0.75,1.51
CC1=C(C(=O)Nc2cc(Cl)c3[nH]ncc3c2)C(c2ccc(C(F)(F)F)cc2)CC(=O)N1 (stereo not given),3.61,1.59,2.92,-0.73,1.81,-0.94,9.38,2.4,7.57,2.08,0.3,2.42,3.48,0.48,1.62,-4.7,-0.24,1.17,4.84,1.15
CN1CCC(n2cnc(-c3ccc(F)cc3)c2-c2ccnc(N)n2)CC1,4.69,0.53,10.3,0.23,2,0.76,1.07,1.45,2.89,1.57,-0.17,0.29,1.34,0.36,1.02,1.87,0.65,2.8,13.8,0.99
COc1ccc(CNC(=O)c2ccc(-c3cc(-c4nnc(C)o4)ccc3C)cc2)cc1,0.62,0.01,0.83,1.08,1.37,-2.09,-1.7,1.68,3.08,3.23,-1.03,1.82,2.19,1.52,1.19,-1.69,-2.05,0.99,2.3,2.46
CCCN1CCC(c2ccc(Nc3nc(Nc4cc(F)ccc4C(N)=O)c4cc[nH]c4n3)c(OC)c2)CC1,72.7,35.4,79.8,1.73,6.31,1.78,0.94,7.06,11.8,4.1,-1.93,7.7,25.7,2.09,6.47,4.48,17.9,59.1,93.8,3.2
